# Compounds without any hit were thinned out: in the full panel of roughly 83,000, 20% have a hit.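 Assay: single dose, 48 h. Readout: percent growth (0 = no net growth; negative = cell death). Active: <10.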 Active and inactive are the calls of the source.
# Test system: MDA-MB-468 breast
# Assay: NCI-60 one-dose screen, 48 h (100 = growth as untreated, 0 = no growth, -100 = all killed)
# Conditions: 10 µM unless noted
row,SMILES,growth
1,Cc1ccncc1NC=O,107% (inactive)
2,C#C[C@]1(O)CC[C@H]2[C@@H]3CC=C4c5sc(Nc6ccc(OC)nc6)nc5CC[C@]4(C)[C@H]3CC[C@@]21C,17.4% (inactive)
3,NS(=O)(=O)c1ccc(Nc2nc(N/N=C/c3ccc(Cl)cc3)nc(Nc3ccccc3)n2)cc1,66.6% (inactive)
4,Nc1ncnc2c1C(c1ccc(Br)cc1)c1sc3c(F)cccc3c1O2 (stereo not drawn),103% (inactive)
5,C#C[C@]1(O)CC[C@H]2[C@@H]3CC=C4c5sc(Nc6cc(OC)ccc6OC)nc5CC[C@]4(C)[C@H]3CC[C@@]21C,9.15% (active)
6,C/C(=C(/c1ccc(Cl)cc1)c1ccc(OCCN2CCCC2)cc1)c1ccccc1,62.4% (inactive)
7,Cn1cc(-c2csc(-c3cn(C)c4ncccc34)n2)c2cc(Br)cnc21,-28.4% (active)
8,Cn1c(=O)c2c(nc(N/N=C/c3ccccc3Cl)n2C)n(C)c1=O,102% (inactive)
9,COc1ccc2ccccc2c1/C=N/N1CCCCC1,113% (inactive)
10,O=C(/C=C/c1cn(-c2ccccc2)nc1-c1cccc(Nc2ccnc3cc(Cl)ccc23)c1)c1ccc2c(c1)OCO2,68.2% (inactive)
11,COc1cccc2c1-c1ccccc1C2=O,39.3% (inactive)
12,S=C1CCSC(=S)N1CCCN1C(=S)CCSC1=S,37.8% (inactive)
13,CCOC(=O)c1cc(C(=O)c2ccc(F)cc2F)n2ccccc12,102% (inactive)
